Screen size: about 5,500 compounds; about 2,000 (36%) were called active. Roughly 18% stayed inconclusive and do not appear here. Rule as the data show it: active = normalized growth mostly below about 0.91 (no sharp cut-off); inconclusive = no clear call, values can overlap the other calls; inactive = mostly above about 0.92. This is one part of the list.
Test: chemical genetic growth profiling, strain panel (AID 1159580);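 also: tested at 20 µM; growth read once vehicle control cultures reached saturation at 30 °C; 1 = growth at the plate median or of vehicle wells; lower values mean less growth of the strain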
Details: growth OD

Measured: normalized growth

CC(=O)C1=C(O)C2C3c4c[nH]c5cccc(c45)CC3C(C)(C)N2C1=O (stereo unspecified)
inactive: S. cerevisiae deletion strains, locus YAL013W, strain DEP1, hits give low values 0.994 | S. cerevisiae deletion strains, locus YBR021W, strain FUR4, hits give low values 0.983 | S. cerevisiae deletion strains, locus YBR229C, strain ROT2, hits give low values 0.997 | S. cerevisiae deletion strains, locus YCL029C, strain bik1, hits give low values 1 | S. cerevisiae deletion strains, locus YDL035C, strain GPR1, hits give low values 1.01 | S. cerevisiae deletion strains, locus YDL074C, strain BRE1, hits give low values 1.01 | S. cerevisiae deletion strains, locus YDL101C, strain DUN1, hits give low values 1.01 | S. cerevisiae deletion strains, locus YDL134C, strain PPH21, hits give low values 1 | S. cerevisiae deletion strains, locus YDL185W, strain tfp1, hits give low values 0.995 | S. cerevisiae deletion strains, locus YDL192W, strain arf1, hits give low values 1 | S. cerevisiae deletion strains, locus YDR101C, strain arx1, hits give low values 0.995 | S. cerevisiae deletion strains, locus YDR150W, strain NUM1, hits give low values 1.01 | S. cerevisiae deletion strains, locus YDR162C, strain NBP2, hits give low values 0.993 | S. cerevisiae deletion strains, locus YDR318W, strain mcm21, hits give low values 1.01 | S. cerevisiae deletion strains, locus YDR388W, hits give low values 1 | S. cerevisiae deletion strains, locus YDR502C, strain sam2, hits give low values 1.01 | S. cerevisiae deletion strains, locus YEL061C, strain CIN8, hits give low values 0.989 | S. cerevisiae deletion strains, locus YER110C, hits give low values 1.01 | S. cerevisiae deletion strains, locus YER155C, strain BEM2, hits give low values 1 | S. cerevisiae deletion strains, locus YER167W, strain BCK2, hits give low values 1.01 | S. cerevisiae deletion strains, locus YGL078C, strain dbp3, hits give low values 1 | S. cerevisiae deletion strains, locus YGL086W, strain mad1, hits give low values 1.01 | S. cerevisiae deletion strains, locus YGL248W, strain PDE1, hits give low values 0.997 | S. cerevisiae deletion strains, locus YGR078C, strain PAC10, hits give low values 0.975 | S. cerevisiae deletion strains, locus YGR135W, strain pre9, hits give low values 0.993 | S. cerevisiae deletion strains, locus YGR229C, strain SMI1, hits give low values 0.971 | S. cerevisiae deletion strains, locus YGR252W, strain gcn5, hits give low values 1.04 | S. cerevisiae deletion strains, locus YHR030C, strain SLT2, hits give low values 1.01 | S. cerevisiae deletion strains, locus YHR079C, strain IRE1 (second series), hits give low values 1.02 | S. cerevisiae deletion strains, locus YHR094C, strain hxt1, hits give low values 1 | S. cerevisiae deletion strains, locus YHR129C, strain ARP1, hits give low values 1 | S. cerevisiae deletion strains, locus YHR200W, strain rpn10, hits give low values 1.01 | S. cerevisiae deletion strains, locus YIL066C, strain RNR3, hits give low values 1.04 | S. cerevisiae deletion strains, locus YIL073C, strain SPO22, hits give low values 1.07 | S. cerevisiae deletion strains, locus YIL125W, strain kgd1, hits give low values 1 | S. cerevisiae deletion strains, locus YIR030C, strain dcg1, hits give low values 1 | S. cerevisiae deletion strains, locus YJL095W, strain BCK1, hits give low values 1 | S. cerevisiae deletion strains, locus YJL134W, strain LCB3, hits give low values 1.01 | S. cerevisiae deletion strains, locus YJL168C, strain set2, hits give low values 1.01 | S. cerevisiae deletion strains, locus YJL187C, strain SWE1 (second series), hits give low values 1.01 | S. cerevisiae deletion strains, locus YJR043C, strain POL32, hits give low values 1.01 | S. cerevisiae deletion strains, locus YJR075W, strain HOC1, hits give low values 1 | S. cerevisiae deletion strains, locus YKL009W, strain mrt4, hits give low values 1.03 | S. cerevisiae deletion strains, locus YKL068W, hits give low values 1 | S. cerevisiae deletion strains, locus YKL085W, strain MDH1 (second series), hits give low values 0.994 | S. cerevisiae deletion strains, locus YKL085W, strain MDH1, hits give low values 0.994 | S. cerevisiae deletion strains, locus YKL190W, strain CNB1, hits give low values 0.99 | S. cerevisiae deletion strains, locus YKR001C, strain vps1, hits give low values 1 | S. cerevisiae deletion strains, locus YLR039C, strain RIC1, hits give low values 0.979 | S. cerevisiae deletion strains, locus YLR058C, strain SHM2, hits give low values 1 | S. cerevisiae deletion strains, locus YLR102C, strain apc9, hits give low values 1.01 | S. cerevisiae deletion strains, locus YLR262C, strain YPT6, hits give low values 0.97 | S. cerevisiae deletion strains, locus YLR268W, strain sec22, hits give low values 0.995 | S. cerevisiae deletion strains, locus YLR330W, strain CHS5, hits give low values 0.992 | S. cerevisiae deletion strains, locus YLR342W, strain FKS1 (second series), hits give low values 1.02 | S. cerevisiae deletion strains, locus YLR371W, strain rom2, hits give low values 1.01 | S. cerevisiae deletion strains, locus YLR418C, strain cdc73, hits give low values 0.99 | S. cerevisiae deletion strains, locus YML016C, strain PPZ1, hits give low values 1 | S. cerevisiae deletion strains, locus YML032C, strain rad52, hits give low values 1.01 | S. cerevisiae deletion strains, locus YML124C, strain tub3, hits give low values 1 | S. cerevisiae deletion strains, locus YMR078C, strain ctf18, hits give low values 1 | S. cerevisiae deletion strains, locus YMR223W, strain ubp8, hits give low values 1.03 | S. cerevisiae deletion strains, locus YMR263W, strain SAP30, hits give low values 1.01 | S. cerevisiae deletion strains, locus YMR307W, strain GAS1, hits give low values 1.08 | S. cerevisiae deletion strains, locus YNL067W, strain RPL9B, hits give low values 1 | S. cerevisiae deletion strains, locus YNL128W, strain TEP1, hits give low values 0.998 | S. cerevisiae deletion strains, locus YNL153C, strain GIM3, hits give low values 0.999 | S. cerevisiae deletion strains, locus YNL233W, strain BNI4, hits give low values 1.01 | S. cerevisiae deletion strains, locus YNL250W, strain rad50, hits give low values 1.01 | S. cerevisiae deletion strains, locus YNL271C, strain bni1, hits give low values 1.01 | S. cerevisiae deletion strains, locus YNL298W, strain CLA4, hits give low values 0.998 | S. cerevisiae deletion strains, locus YNL307C, strain MCK1, hits give low values 1.02 | S. cerevisiae deletion strains, locus YNL322C, strain KRE1, hits give low values 1 | S. cerevisiae deletion strains, locus YNR052C, strain pop2, hits give low values 1.01 | S. cerevisiae deletion strains, locus YOL006C, strain TOP1, hits give low values 1.06 | S. cerevisiae deletion strains, locus YOL012C, strain htz1 0.841 | S. cerevisiae deletion strains, locus YOL147C, strain pex11, hits give low values 1.01 | S. cerevisiae deletion strains, locus YOR061W, strain CKA2, hits give low values 1 | S. cerevisiae deletion strains, locus YOR069W, strain VPS5, hits give low values 0.993 | S. cerevisiae deletion strains, locus YOR136W, strain idh2, hits give low values 1.01 | S. cerevisiae deletion strains, locus YOR144C, strain elg1, hits give low values 1 | S. cerevisiae deletion strains, locus YOR184W, strain ser1, hits give low values 1.03 | S. cerevisiae deletion strains, locus YOR316C, strain cot1, hits give low values 1 | S. cerevisiae deletion strains, locus YPL055C, strain LGE1, hits give low values 0.976 | S. cerevisiae deletion strains, locus YPL241C, strain CIN2, hits give low values 1.05 | S. cerevisiae deletion strains, locus YPR119W, strain clb2, hits give low values 1 | S. cerevisiae deletion strains, locus YPR141C, strain kar3, hits give low values 1 | S. cerevisiae deletion strains, locus YPR163C, strain tif3, hits give low values 1 | S. cerevisiae deletion strains, locus YPR167C, strain met16, hits give low values 1.01 | S. cerevisiae deletion strains, strain wtn01, hits give low values 0.995 | S. cerevisiae strains, strain wild type, hits give low values 0.971

From PubChem BioAssay AID1159580 (chemical genetic matrix, 2015)
